The values that follow come from PubChem BioAssay AID1345085 (National Center for Advancing Translational Sciences (NCATS), 2018).

Molecules are shown by their SMILES. Inconclusive results are not listed. A number with no mark means an inactive call. Calls of active or inactive are those of the source. The call rests on the fitted dose curve; in most records, active means well fitted cell-killing curve with a large enough effect; inconclusive means small, poorly fitted or top-dose-only effect, or effect the other way; inactive means no such curve, though single readings can be large or run the other way.
On the % scale 0 is the no-effect control and ±100 the full control effect; potency means the concentration at half of the fitted maximal effect.

This assay concerns SW626. In words: Confirmatory qHTS for gynecologic anti-cancer compounds from libraries of approved drugs and bioactive compounds. Further: nearly all actives have a fitted effect of over 55% in size. As to conditions: gynecologic cancer cell panel viability, ATPlite luminescence, 48 h; series mostly up to 57.6 µM; activity change, negative = viability loss: at the top concentration. The source says: National Center for Advancing Translational Sciences [NCATS] Assay Overview: Chemotherapeutic drug responses vary from cancer to cancer and from patient to patient. These variations could be caused by a number of factors including patient genomic background, tumor mutations, tumor heterogeneity, and aspects of drug treatment. Chemotherapeutic drug resistance is also a common issue and can lead to ineffective treatment and patient death. Here we have profiled the cell killing effects of thousands of compounds to characterize the responses in three gynecological cancers, identify cancer-selective compounds, and understand the diversity of responses to these compounds from pan-cancer suppressors to single cell line selective compounds. In this assay, we screened a 7,914 compound drug library that included approved drug and bioactive compounds in six ovarian, three cervical, and two placental cancer cell lines using the ATPlite assay for cell viability. ATPlite is a luminescence based assay reliant on the conversion of a luciferase substrate to light in the presence of ATP. As a cytotoxic compound will suppress growth and decrease the number of cells, the concentration of ATP will decrease, and less light signal will be detected in the well. Hits were selected from the primary screen for follow-up confirmation. For the confirmation screens, the ovarian cancer cell lines included CAOV-3, SK-OV-3, SW 626, ES-2, PA-1, and TOV-21G. The cervical cancer cell lines included HeLa, Ca Ski, and C-33 A. The placental cancer cell lines included JEG-3 and JAR. HEK 293T cells were used as the control cell line to determine the selectivity index. The ATPlite assay was used to determine the IC50 values.
Assay Protocol Summary: 1,000 cells in 4 uL of media were dispensed into white, solid bottom 1536-well plates using a Multidrop Combi (Thermo Scientific). The Assay plates were incubated for 16 hours at 37 C with 5% CO2 in assay plates, followed by the addition of 23 nL of DMSO or drug dissolved in DMSO. . Each compound was assayed in 11 concentrations (1:3 dilution) from 57.5 uM to 0.977 nM, using the automated Wako 1536 Pin Tool workstation and incubated at 37 C with 5% CO2 48 hours. 4 uL of ATPlite, the ATP monitoring reagent, was then added to the each well of the assay plates using the Multidrop Combi reagent dispenser followed by incubation for 15 minutes at room temperature. The resulting luminescence was measured using the ViewLux plate reader.
`C=C(C)[C@H]1Cc2c(ccc3c2O[C@@H]2COc4cc(OC)c(OC)cc4[C@@H]2C3=O)O1`: the “activity change, negative = viability loss” value was -16.4%.
`O=C(O)Cc1ccccc1`: the “activity change, negative = viability loss” value is -10.6%.
Still for that read-out and setting: under `CCNC(=O)C[C@@H]1N=C(c2ccc(Cl)cc2)c2cc(OC)ccc2-n2c(C)nnc21` stands -22.2%.
Regarding `C[C@H]1CCC/C=C/C2C[C@H](O)C[C@H]2[C@H](O)/C=C/C(=O)O1` (some centres not stated), the Potency is 172 nM (active).
In the case of `CCN1CCN(C(=O)Cc2ccc(Nc3ncc(F)c(Nc4ccc(C(=O)Nc5ccccc5Cl)cc4)n3)cc2)CC1`, the “activity change, negative = viability loss” value was -8.41%.
`CCOc1ccccc1-n1c(C(C)N2CCN(C(=O)COc3ccc(Cl)cc3)CC2)nc2ccccc2c1=O` (configuration not stated): the Potency is 4850 nM (active).
With `C[C@]12CC[C@H]3[C@@H](CCC4=CC(=O)CC[C@@H]43)[C@@H]1CC[C@@H]2OC(=O)CCc1ccccc1`, the “activity change, negative = viability loss” value was -4.54%.
